Measurements: PubChem BioAssay (Tox21)
Records with an inconclusive call do not appear. A number with no mark means an inactive call. Active and inactive are the calls of the source. Calls come from the whole dose curve; as a rule, active = well fitted activation curve with a large enough effect in the repeat runs; inconclusive = weak or mixed curves; inactive = flat fitted curve, though single readings scatter.
% is set by controls: 0 for no effect and ±100 for the full control effect; potency is the fitted concentration of half-maximal effect.

Assay: A CellTox Green Cytotoxicity Assay to monitor cytotoxicity in HEK293 cells - 24 hour (AID 1224875); note: nearly all actives have a fitted effect of over 45% in size
Details: CellTox Green fluorescence; series mostly up to 76.8 µM; activity change: at the top concentration
Text: National Center for Advancing Translational Sciences [NCATS]
NIH Chemical Genomics Center [NCGC]
U.S. Environmental Protection Agency [EPA]
National Institutes of Environmental Health Sciences [NIEHS]
National Toxicology Program [NTP]
Cell-based models are critical for drug discovery. Determining the natural cytotoxic effects resulting from test compounds is an essential research activity. A CellTox Green Cytotoxicity Assay to monitor cytotoxicity in real time of continues cell culture during 40 hours of the compound treatment was used to screen Tox21 10K library compounds in Hek293 cells. CellTox Green Cytotoxicity Assay is a nonlytic, homogeneous, biofluorescent method to measure cytotoxicity in cell culture after experimental manipulation. The assay system uses a proprietary asymmetric cyanine dye that is excluded from viable cells but preferentially stains the dead cell's DNA. […] Viable cells produce no appreciable increases in fluorescence. Therefore, the fluorescence signal produced by the binding interaction with dead cell DNA is proportional to cytotoxicity.
The mixture of Hek293 cell suspension and reagents were dispensed at 600cells/6 ul/well in 1536-well tissue culture treated black solid bottom plates using a Multidrop dispenser. After the assay plates were incubated at a 37 C/5% CO2 incubator for 5 hours, 23 nL of compounds dissolved in DMSO, positive and negative controls was transferred to the assay plate by a pintool work station. The plates were incubated at 37 C for 40 hours. The fluorescence intensity were measured at 0h, 8h, 16h, 24h, 32h and 40h time points using ViewLux plate reader during compound treatment.
In the case of `CCCCCCCCCc1ccc(OCCOCCO)cc1`, the Potency is reported as 14.5 µM (active). With `CC(C)C[C@H]1C(=O)N2CCC[C@H]2[C@]2(O)O[C@](NC(=O)[C@@H]3C=C4c5cccc6[nH]c(Br)c(c56)C[C@H]4N(C)C3)(C(C)C)C(=O)N12` the “activity change” value was -10.9% [at 35.3 µM, stronger effect = higher value]. For `COc1ccc(C(=O)Nc2nc3ccccc3c(NCc3ccccc3)c2C#N)cc1`, the “activity change” value was -12.9%. In the case of `C/C(=C(\CCOP(=O)(O)O)SC(=O)c1ccccc1)N(C=O)Cc1cnc(C)nc1N`, the activity change is reported as -4.36% [at 6.97 µM, stronger effect = higher value]. For `O=C(c1ccc(F)cc1)C1CCN(CCn2c(=S)[nH]c3ccccc3c2=O)CC1`, the “activity change” value was 5.23% [at 35.3 µM, stronger effect = higher value]. In the case of `CCCCNc1ccc(C(=O)OCCOCCOCCOCCOCCOCCOCCOCCOCCOC)cc1`, the “activity change” value is reported as -1.19% [at 35.3 µM, stronger effect = higher value]. With `CCCCc1ncc(/C=C(\Cc2cccs2)C(=O)O)n1Cc1ccc(C(=O)O)cc1` the “activity change” value was -6.93% [at 35.3 µM, stronger effect = higher value]. With `O=C(O)c1ccc(S(=O)(=O)O)cc1C(=O)O` the “activity change” value was -24.4%. With `CCC(C)(C)CC` the “activity change” value was -5.6%. In the case of `Cc1ccc(C(=O)Oc2ccc(C(O)CNC(C)(C)C)cc2OC(=O)c2ccc(C)cc2)cc1` (stereo not given), the Potency is reported as 23.9 µM (active). With `c1cc(CCCc2ccncc2)ccn1` the “activity change” value was -13.6%. With `CCOC(=O)Cc1cccc2ccccc12` the “activity change” value was 7.91%. For `COc1cc(Cl)c(OC)cc1N`, the “activity change” value was -3.93%. In the case of `O=[N+]([O-])c1ccc2[nH]ncc2c1`, the “activity change” value is reported as 0.384%. In the case of `NCC(=O)O`, the activity change is reported as -2.36% [at 15.8 µM, stronger effect = higher value]. For `COc1cc2nc(Cl)nc(N)c2cc1OC`, the “activity change” value was -24.9% [at 35.3 µM, stronger effect = higher value]. For `CN(C)C(=O)NC1(c2ccccc2)CCN(CC[C@@]2(c3ccc(F)c(F)c3)CN(C(=O)c3ccccc3)CCO2)CC1`, the “activity change” value was -1.7%. With `O=P(O)(OCc1ccccc1)OCc1ccccc1` the “activity change” value was 13.5%. For `CCN(CC)c1ccc(C(=C2C=CC(=[N+](CC)CC)C=C2)c2cc(S(=O)(=O)O)ccc2S(=O)(=O)[O-])cc1`, the “activity change” value was 3.11% [at 35.3 µM, stronger effect = higher value]. With `CC(=O)c1ccc2c(c1)N(CCCN(C)C)c1ccccc1S2` the “activity change” value was 1.97% [at 35.3 µM, stronger effect = higher value]. With `CN(C)CCOC(c1ccccc1)c1ccc(Br)cc1` (stereo not given) the “activity change” value was 21.6% [at 35.3 µM, stronger effect = higher value]. With `CC(C)O.CC(C)O.CCOC(=O)/C=C(\C)O.CCOC(=O)/C=C(\C)O.[Ti]` the “activity change” value was -1.36%. With `C=C1[C@H]2CC[C@@H]3[C@H]2C(C)(C)CCC[C@]13C` the “activity change” value was -0.922%. For `c1ccc(C(O[C@H]2CCCN(CCc3ccc4c(c3)OCO4)C2)c2ccccc2)cc1`, the “activity change” value was -9.93% [at 35.3 µM, stronger effect = higher value]. With `C=C(C)C(=O)OCC` the “activity change” value was -3.78%. With `OCCNCc1ccccc1` the “activity change” value was -3.02%. With `COc1ccc(S(=O)(=O)N2C(=O)[C@@](c3ccccc3OC)(N3C[C@H](O)C[C@H]3C(=O)N(C)C)c3cc(Cl)ccc32)c(OC)c1` the “activity change” value was -4.09%. For `CN(C)CCN(Cc1ccccc1)c1ccccn1`, the “activity change” value was -6.92% [at 35.3 µM, stronger effect = higher value]. With `CCC(CC)Nc1ccc(C)c(C)c1` the “activity change” value was -5.17%. In the case of `CC1=CC=C(C(C)C)CC1`, the “activity change” value is reported as -3.02%. With `COc1ccc(C(=O)N2CCN(CC(=O)N3CCOCC3)CC2)cc1` the “activity change” value was -9.42% [at 35.3 µM, stronger effect = higher value]. In the case of `CN(C)c1ccc(CCO)cc1`, the “activity change” value is reported as -1.42%. With `CCCCCCOC(=O)NC(=N)c1ccc(NCc2nc3cc(C(=O)N(CCC(=O)OCC)c4ccccn4)ccc3n2C)cc1` the “activity change” value was 4.79% [at 35.3 µM, stronger effect = higher value]. With `C1CCCNCCC1` the “activity change” value was 10.3%. In the case of `CN(C)CCN(Cc1ccc(Cl)cc1)c1ccccn1`, the “activity change” value is reported as 4.64% [at 35.3 µM, stronger effect = higher value]. With `CNC(=O)CN(CCN(CCN(CC(=O)[O-])CC(=O)NC)CC(=O)[O-])CC(=O)[O-].O.[Gd+3]` the “activity change” value was -4.85% [at 35.3 µM, stronger effect = higher value]. For `O=C(O)c1nc(Cl)c(Cl)c(Cl)c1Cl`, the “activity change” value was -8.69%. For `Cc1cccc(C)c1NC(=O)CN(CC(=O)O)CC(=O)O`, the “activity change” value was -13.9% [at 35.3 µM, stronger effect = higher value]. In the case of `O=C(O)C1(C(=O)O)CCC1.[NH2-].[NH2-].[Pt+2]`, the “activity change” value is reported as -25.8% [at 35.3 µM, stronger effect = higher value]. With `CC(CC=O)c1ccccc1` (stereo not given) the “activity change” value was 3.77%.
